Our source for the max response, outcome and Potency values is PubChem BioAssay (NCATS).

For one test, the system named is CRL-7250. As to the kind of experiment: Cytotoxic Profiling of Annotated Libraries Using Quantitative High-Throughput Screening (AID 1296008). For max response: % is set by controls: 0 for no effect and ±100 for the full control effect. Note: nearly all actives have a fitted effect of over 60% in size. The conditions noted are these: Five cell lines viability, CellTiter-Glo ATP luminescence, 48-72 h; max response: hits give low values. In a few lines: (§1)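 Compounds were pin-transferred onto cells and incubated 48 or 72 hr at 37 degree Celsius, 95% humidity. CellTiter-Glo was added, plates sat 10 min at room temperature, then ATP-coupled luminescence was imaged as the viability read-out.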
Background: Cellular ATP, detected with luciferase, serves as a proxy for viable cell number.

Another test relates to HaCat. Described as above. The conditions noted are these: Five cell lines viability, CellTiter-Glo ATP luminescence, 48-72 h; max response: hits give low values. The essentials: as §1
The next test relates to KB-3-1. The description is as above. Particulars: Five cell lines viability, CellTiter-Glo ATP luminescence, 48-72 h; max response: hits give low values. The essentials: as §1
Test [1] concerns NIH3T3. Described as above. Particulars: Five cell lines viability, CellTiter-Glo ATP luminescence, 48-72 h; max response: hits give low values. The essentials: as §1
Test [2] concerns NIH3T3. Briefly: qHTS assay to identify novel small-molecules to repurpose for Merkel cell carcinoma treatment (AID 1296009). Note: nearly all actives have a fitted effect of over 60% in size. Particulars: MCC and control cell lines, CellTiter-Glo viability, 72 h; series mostly up to 44.8 µM. In a few lines:
(§2)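 Cells exposed to NPC (8-point) and MIPE (11-point) compound dilutions for 72 hr at 37 degree celsius; viability read by CellTiter-Glo luminescence, normalized to no-cell and DMSO in-plate controls.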
Background: Quantitative high-throughput screening tests each substance at several concentrations.

A further test relates to C33A. Briefly: Primary qHTS to identify gynecologic anti-cancer compounds using libraries of approved drugs and bioactive compounds (AID 1345084). Note: nearly all actives have a fitted effect of over 55% in size. The conditions noted are these: Gynecologic cancer cell panel viability, ATPlite luminescence, 48 h; series mostly up to 57.5 µM. The essentials: (§3)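 Cytotoxicity screen measuring ATP content by luciferase luminescence. Each compound is applied at five concentrations for 48 h at 37 C with 5% CO2.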

The subject of the next test is CAOV3. Described as above. Particulars: Gynecologic cancer cell panel viability, ATPlite luminescence, 48 h; series mostly up to 57.5 µM. In a few lines: as §3
The next test has as its system CASKI. Described as above. The conditions noted are these: Gynecologic cancer cell panel viability, ATPlite luminescence, 48 h; series mostly up to 57.5 µM. The essentials:
as §3

For another test, the system named is Es-2. Described as above. Particulars: Gynecologic cancer cell panel viability, ATPlite luminescence, 48 h; series mostly up to 57.5 µM. In a few lines:
as §3

In a further test the test system is HeLa. The test is described as above. Particulars: Gynecologic cancer cell panel viability, ATPlite luminescence, 48 h; series mostly up to 57.5 µM. The essentials: as §3
For a further test, the system named is Hek293T. Described as above. Particulars: Gynecologic cancer cell panel viability, ATPlite luminescence, 48 h, control line for the selectivity index; series mostly up to 57.5 µM. The essentials: as §3
The test system of a further test is OV90. The description is as above. The conditions noted are these: Gynecologic cancer cell panel viability, ATPlite luminescence, 48 h; series mostly up to 57.5 µM. In a few lines:
as §3

A further test deals with PA-1. The description is as above. Particulars: Gynecologic cancer cell panel viability, ATPlite luminescence, 48 h; series mostly up to 57.5 µM. The essentials: as §3
The next test has as its system JEG-3. The description is as above. The conditions noted are these: Gynecologic cancer cell panel viability, ATPlite luminescence, 48 h; series mostly up to 57.5 µM. In a few lines:
as §3

A further test relates to MCC-26. As to the kind of experiment: qHTS assay to identify novel small-molecules to repurpose for Merkel cell carcinoma treatment (AID 1296009). Note: nearly all actives have a fitted effect of over 60% in size. The conditions noted are these: MCC and control cell lines, CellTiter-Glo viability, 72 h. In a few lines:
as §2

In another test the test system is MKL-2. The test is described as above. The conditions noted are these: MCC and control cell lines, CellTiter-Glo viability, 72 h. In a few lines: as §2

Structures are written as SMILES. Inconclusive results are not listed. Unmarked numbers belong to inactive results. Activity calls are given as the source filed them. Calls come from the whole dose curve; as a rule, active = well fitted curve in the direction sought with a large enough effect; inconclusive = small, poorly fitted or top-dose-only effect, or another doubt; inactive = no such curve, though single readings can be large; an effect the other way counts as inactive or inconclusive.
Potency is the fitted concentration of half-maximal effect.

As for `Cn1cc(C2=C(c3coc4ccccc34)C(=O)NC2=O)c2cc(Br)ccc21`, the max response with CRL-7250 was 2.54%; in the test with HaCat it was 3.32%. The molecule was classed as inactive with KB-3-1 and in the test on NIH3T3 [1]. Further, the Potency result in the test with NIH3T3 [2], in the test with C33A, with CAOV3, in the test on CASKI, in the test on Es-2 and in the test with HeLa was “inactive” each time. Besides, the Potency entry in the test with Hek293T, in the test on OV90 and in the test with PA-1 was “inactive” in each case.
Regarding `C=CC(C)(C)c1[nH]c2ccccc2c1C[C@@H]1NC(=O)[C@H](C)NC1=O`, the max response in the test with CRL-7250 is -22.2%; in the test with HaCat, 1.83%; in the test with KB-3-1, 3.23%. Moreover, the molecule was called inactive in the test on NIH3T3 [1]. The Potency entry in the test on NIH3T3 [2], with C33A, in the test on CASKI, in the test on Es-2, in the test with HeLa and in the test with Hek293T was “inactive” in each case. Moreover, the Potency entry in the test on JEG-3, in the test with OV90 and with PA-1 was “inactive” each time.
`CN[C@H]1CC[C@@H](c2ccc(Cl)c(Cl)c2)c2ccccc21`: the Potency is 3.76 µM (active) in the test with CRL-7250; 15 µM (active) with HaCat; 11.9 µM (active) in the test on NIH3T3 [1]; 26.6 µM (active) in the test on MCC-26; 8.41 µM (active) in the test on MKL-2; 28.2 µM (active) in the test on CASKI. Moreover, the max response in the test with KB-3-1 is -11.2%.
On to `CCCCc1ccc(NS(=O)(=O)c2ccc(F)cc2)cc1`, for which the molecule was called inactive in the test with CRL-7250 and in the test with NIH3T3 [1]. Also, the max response in the test on HaCat was -1.98%; in the test with KB-3-1, 4.06%. Besides, the Potency entry in the test with NIH3T3 [2], in the test on C33A, in the test with CAOV3, with CASKI, with Es-2 and in the test with HeLa was “inactive” each time. Further, the Potency result in the test with Hek293T, with JEG-3, with OV90 and in the test with PA-1 was “inactive” each time.
Turning to `O=C(c1ccccn1)N(Cc1cccs1)C1(C(=O)NC2CCCCC2)CCCCC1`, the results for the max response with CRL-7250, with HaCat and with KB-3-1 were -5.83%, -24.4% and 7.82%, respectively. In the test with NIH3T3 [1], the molecule was called inactive. Besides, the Potency result with NIH3T3 [2], in the test with C33A, in the test with CASKI, in the test on Es-2, in the test on HeLa and in the test with Hek293T was “inactive” in each case. Besides, the Potency entry in the test on JEG-3, in the test with OV90 and with PA-1 was “inactive” throughout.
Turning to `COC(=O)CC[C@@H](C)C1CCC2C3CCC4C[C@H](OC(C)=O)CCC4(C)C3C[C@H](O)C21C` (some centres not stated), the max response was -0.684% with CRL-7250, -5.91% in the test with HaCat and 9.49% with KB-3-1. In addition, the molecule was called inactive in the test with NIH3T3 [1]. Further, the Potency result with NIH3T3 [2], in the test on C33A, in the test with CAOV3, in the test on CASKI, in the test on Es-2 and with HeLa was “inactive” throughout. Also, the Potency entry in the test on Hek293T, in the test on JEG-3, with OV90 and in the test with PA-1 was “inactive” in each case.
Regarding `Nc1nc2c(nc(Br)n2[C@@H]2O[C@@H]3COP(=O)(O)O[C@H]3[C@H]2O)c(=O)[nH]1`, the max response in the test on CRL-7250 was -4.64%; with HaCat, -8.41%. In addition, the call in the test on KB-3-1 and with NIH3T3 [1] was inactive. The Potency entry in the test with NIH3T3 [2], in the test on C33A, in the test on CAOV3, in the test on CASKI, in the test on Es-2 and in the test on HeLa was “inactive” in each case. The Potency result in the test on Hek293T, in the test with JEG-3, in the test on OV90 and with PA-1 was “inactive” each time.
Consider `COc1ccccc1N1CCN(CC(C(=O)NC(C)(C)C)c2ccccc2)CC1` (configuration not stated), for which the call in the test on CRL-7250 and with NIH3T3 [1] was inactive. For the same molecule, the max response in the test on HaCat was -3.82%; with KB-3-1, 7.33%. Moreover, the Potency entry in the test on NIH3T3 [2], in the test on CASKI, in the test with Es-2, in the test with HeLa, in the test with Hek293T and with JEG-3 was “inactive” each time. Moreover, the Potency result in the test with OV90 and in the test with PA-1 was “inactive” each time.
With `CC#C[C@@H](CC(=O)O)c1ccc(OCc2ccc(CN3CCC4(C=Cc5ccccc54)CC3)s2)cc1`, the outcome in the test with CRL-7250 and in the test on NIH3T3 [1] was inactive. The max response in the test with HaCat was 1.71%; with KB-3-1 it was -9.33%. The Potency result with NIH3T3 [2], with C33A, in the test on CAOV3, in the test on CASKI, in the test on Es-2 and in the test on HeLa was “inactive” in each case. Also, the Potency result in the test with Hek293T, with JEG-3, in the test on OV90 and with PA-1 was “inactive” in each case.
`CC(=O)NCc1cccc(OC[C@@H](O)CNCCc2ccc(NS(=O)(=O)c3ccccc3)cc2)c1`: the max response in the test with CRL-7250 is -6.68%; in the test on HaCat, -3.13%; with KB-3-1, -5.62%. Further, the result with NIH3T3 [1] was inactive. The Potency result in the test with NIH3T3 [2], with C33A, with CASKI, with Es-2, in the test with HeLa and in the test on Hek293T was “inactive” in each case. Moreover, the Potency result in the test on JEG-3 and with PA-1 was “inactive” in each case.
As to `N#Cc1cc(C2=Nc3ccc(Br)cc3NC(=O)C2)ccn1`, the results for the max response in the test with CRL-7250, with HaCat and with KB-3-1 were -3.76%, 4.97% and 4.39%, respectively. Also, the molecule was classed as inactive in the test with NIH3T3 [1]. The Potency entry in the test on NIH3T3 [2], with C33A, in the test on CAOV3, with CASKI, in the test with Es-2 and in the test on HeLa was “inactive” each time. For the same molecule, the Potency entry with Hek293T, in the test with JEG-3, in the test on OV90 and in the test on PA-1 was “inactive” throughout.
Consider `C=C(COC(=O)C(O)C(O)CN)C12OC1C1(C)C(=CC2=O)C(O)C(O)CC1C` (configuration not stated), for which the max response was -7.2% with CRL-7250 and 0.561% with HaCat. Moreover, the call in the test with KB-3-1 and in the test on NIH3T3 [1] was inactive. Further, the Potency result with NIH3T3 [2], in the test on C33A, in the test on CAOV3, in the test on CASKI, with Es-2 and in the test with HeLa was “inactive” in each case. In addition, the Potency entry in the test on Hek293T, in the test on JEG-3, in the test on OV90 and in the test on PA-1 was “inactive” throughout.
Turning to `COc1cc2c(cc1OCCCN1CCCC1)N=C(N)C21CCC1`, the max response was -5.27% in the test with CRL-7250, 2.83% with HaCat and 0.253% in the test on KB-3-1. In addition, the outcome in the test on NIH3T3 [1] was “inactive; activator”. In addition, the Potency result with NIH3T3 [2], with C33A, in the test on CAOV3, with CASKI, with Es-2 and in the test on HeLa was “inactive” each time. Also, the Potency result in the test with Hek293T, in the test with JEG-3, with OV90 and in the test with PA-1 was “inactive” throughout.
As to `O=C(/C=C/c1ccccc1O)O[C@@H]1O[C@H](CO)[C@@H](O)[C@H](O)[C@H]1O`, the max response with CRL-7250 was 2.59%; with HaCat, -3.03%. In addition, the result in the test on KB-3-1 and with NIH3T3 [1] was inactive. The Potency entry in the test on NIH3T3 [2], with C33A, with CAOV3, with CASKI, in the test on Es-2 and in the test with HeLa was “inactive” throughout. The Potency entry in the test on Hek293T, with JEG-3, with OV90 and in the test with PA-1 was “inactive” in each case.
